Test results as given in PubChem BioAssay AID1159580 (chemical genetic matrix, 2015).
Screen size: about 5,500 compounds; about 2,000 (36%) were called active. Another 18% or so got no clear call; they are omitted. Some of the results follow. A number with no mark means an inactive call. No stated cut-off is given here; in the data, active means normalized growth mostly below about 0.91 (no sharp cut-off); inconclusive means no clear call, values can overlap the other calls; inactive means mostly above about 0.92.

Assay: chemical genetic growth profiling, strain panel (AID 1159580);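 further: tested at 20 µM; growth read once vehicle control cultures reached saturation at 30 °C; 1 = growth at the plate median or of vehicle wells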
Conditions: S. cerevisiae deletion strains, growth OD

CC1=NN(c2ccccc2)C(=O)C1
normalized growth (locus YAL021C, strain ccr4, stronger effect = lower value): 0.982
normalized growth (locus YAL026C, strain drs2, stronger effect = lower value): 0.959
normalized growth (locus YAL030W, strain snc1, stronger effect = lower value): 0.998
normalized growth (locus YBL061C, strain skt5, stronger effect = lower value): 0.987
normalized growth (locus YBR009C, strain hhf1, stronger effect = lower value): 0.936
normalized growth (locus YBR021W, strain FUR4, stronger effect = lower value): 0.993
normalized growth (locus YBR023C, strain chs3, stronger effect = lower value): 0.983
normalized growth (locus YBR171W, strain sec66, stronger effect = lower value): 0.994
normalized growth (locus YBR229C, strain ROT2, stronger effect = lower value): 0.978
normalized growth (locus YBR231C, strain swc5, stronger effect = lower value): 0.979
normalized growth (locus YBR279W, strain paf1, stronger effect = lower value): 0.979
normalized growth (locus YCL011C, strain gbp2, stronger effect = lower value): 0.98
normalized growth (locus YCL016C, strain dcc1, stronger effect = lower value): 0.965
normalized growth (locus YCL029C, strain bik1, stronger effect = lower value): 0.982
normalized growth (locus YCL061C, strain MRC1, stronger effect = lower value): 0.985
normalized growth (locus YCL069W, strain vba3, stronger effect = lower value): 0.986
normalized growth (locus YCR088W, strain abp1, stronger effect = lower value): 0.993
normalized growth (locus YDL005C, strain med2, stronger effect = lower value): 0.975
normalized growth (locus YDL035C, strain GPR1, stronger effect = lower value): 0.955
normalized growth (locus YDL040C, strain nat1, stronger effect = lower value): 0.978
normalized growth (locus YDL074C, strain BRE1, stronger effect = lower value): 0.912
normalized growth (locus YDL101C, strain DUN1, stronger effect = lower value): 0.957
normalized growth (locus YDL134C, strain PPH21, stronger effect = lower value): 0.971
normalized growth (locus YDL185W, strain tfp1, stronger effect = lower value): 0.976
normalized growth (locus YDL192W, strain arf1, stronger effect = lower value): 0.918
normalized growth (locus YDR001C, strain nth1, stronger effect = lower value): 0.994
normalized growth (locus YDR069C, strain doa4, stronger effect = lower value): 0.969
normalized growth (locus YDR101C, strain arx1, stronger effect = lower value): 1.01
normalized growth (locus YDR137W, strain rgp1, stronger effect = lower value): 0.899
normalized growth (locus YDR159W, strain sac3, stronger effect = lower value): 0.957
normalized growth (locus YDR162C, strain NBP2, stronger effect = lower value): 0.925
normalized growth (locus YDR195W, strain ref2): 1
normalized growth (locus YDR297W, strain sur2, stronger effect = lower value): 0.983
normalized growth (locus YDR318W, strain mcm21, stronger effect = lower value): 0.904 (active)
normalized growth (locus YDR334W, strain swr1, stronger effect = lower value): 0.992
normalized growth (locus YDR335W, strain msn5, stronger effect = lower value): 0.99
normalized growth (locus YDR388W, stronger effect = lower value): 0.958
normalized growth (locus YDR392W, strain spt3, stronger effect = lower value): 0.609 (active)
normalized growth (locus YDR502C, strain sam2, stronger effect = lower value): 0.934
normalized growth (locus YEL003W, strain gim4, stronger effect = lower value): 0.97
normalized growth (locus YEL037C, strain rad23, stronger effect = lower value): 0.994
normalized growth (locus YEL061C, strain CIN8 (second series), stronger effect = lower value): 0.988
normalized growth (locus YEL061C, strain CIN8, stronger effect = lower value): 0.992
normalized growth (locus YER015W, strain faa2, stronger effect = lower value): 0.987
normalized growth (locus YER016W, strain bim1, stronger effect = lower value): 0.99
normalized growth (locus YER110C, stronger effect = lower value): 0.98
normalized growth (locus YER111C, strain swi4, stronger effect = lower value): 0.989
normalized growth (locus YER155C, strain BEM2 (second series), stronger effect = lower value): 0.917
normalized growth (locus YER155C, strain BEM2, stronger effect = lower value): 0.991
normalized growth (locus YER167W, strain BCK2, stronger effect = lower value): 0.952
normalized growth (locus YFR010W, strain ubp6, stronger effect = lower value): 0.983
normalized growth (locus YGL078C, strain dbp3, stronger effect = lower value): 0.98
normalized growth (locus YGL086W, strain mad1, stronger effect = lower value): 0.955
normalized growth (locus YGL167C, strain pmr1, stronger effect = lower value): 0.982
normalized growth (locus YGL173C, strain kem1, stronger effect = lower value): 0.974
normalized growth (locus YGL227W, strain vid30, stronger effect = lower value): 0.995
normalized growth (locus YGL240W, strain doc1, stronger effect = lower value): 0.952
normalized growth (locus YGL248W, strain PDE1, stronger effect = lower value): 0.963
normalized growth (locus YGL253W, strain hxk2, stronger effect = lower value): 0.976
normalized growth (locus YGR135W, strain pre9, stronger effect = lower value): 0.914
normalized growth (locus YGR252W, strain gcn5, stronger effect = lower value): 0.867
normalized growth (locus YHR013C, strain ard1, stronger effect = lower value): 0.881
normalized growth (locus YHR027C, strain rpn1, stronger effect = lower value): 0.985
normalized growth (locus YHR030C, strain SLT2, stronger effect = lower value): 0.987
normalized growth (locus YHR079C, strain IRE1 (second series), stronger effect = lower value): 0.981
normalized growth (locus YHR094C, strain hxt1, stronger effect = lower value): 0.982
normalized growth (locus YHR129C, strain ARP1, stronger effect = lower value): 0.972
normalized growth (locus YHR142W, strain chs7, stronger effect = lower value): 0.972
normalized growth (locus YHR200W, strain rpn10, stronger effect = lower value): 0.975
normalized growth (locus YIL066C, strain RNR3, stronger effect = lower value): 0.929
normalized growth (locus YIL073C, strain SPO22, stronger effect = lower value): 0.898
normalized growth (locus YIL125W, strain kgd1, stronger effect = lower value): 0.93 (active)
normalized growth (locus YIR030C, strain dcg1, stronger effect = lower value): 0.978
normalized growth (locus YJL092W, strain hpr5, stronger effect = lower value): 0.985
normalized growth (locus YJL095W, strain BCK1 (second series), stronger effect = lower value): 0.983
normalized growth (locus YJL095W, strain BCK1, stronger effect = lower value): 0.935
normalized growth (locus YJL115W, strain asf1, stronger effect = lower value): 0.983
normalized growth (locus YJL129C, strain trk1, stronger effect = lower value): 0.985
normalized growth (locus YJL134W, strain LCB3, stronger effect = lower value): 0.981
normalized growth (locus YJL154C, strain vps35, stronger effect = lower value): 0.997
normalized growth (locus YJL164C, strain tpk1, stronger effect = lower value): 0.973
normalized growth (locus YJL166W, strain qcr8, stronger effect = lower value): 0.949
normalized growth (locus YJL168C, strain set2, stronger effect = lower value): 0.993
normalized growth (locus YJL187C, strain SWE1 (second series), stronger effect = lower value): 0.986
normalized growth (locus YJL187C, strain SWE1, stronger effect = lower value): 0.983
normalized growth (locus YJR043C, strain POL32, stronger effect = lower value): 0.998
